This is a sample that favours compounds with a hit; in the whole collection about 1.7% have one here.
FGF22 binding – binders of human FGF22 protein, primary screen, FGF22 synaptogenesis inhibitor project, biophysical, thermal shift, single point; Fibroblast growth factor 22 (Homo sapiens), Q9HCT0; activity (Tm shift, normalised), % at 9.99 µM; recombinant FGF22 thermal shift, SYPRO orange fluorescence; percent of sucrose octasulfate shift, DMSO zero; 1.5% of 340,000 active;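 active = mean Tm shift, scaled 0 neutral to 100 positive control, at about 1.3% or above, every replicate too, limit read from the data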
Target sequence (Q9HCT0 whole entry, looked up): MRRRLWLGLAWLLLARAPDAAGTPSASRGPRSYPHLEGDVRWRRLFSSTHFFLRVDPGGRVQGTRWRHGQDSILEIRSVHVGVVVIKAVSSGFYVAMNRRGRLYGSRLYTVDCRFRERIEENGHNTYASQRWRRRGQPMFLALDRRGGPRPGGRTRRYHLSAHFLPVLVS
F508del corr – F508del CFTR correction, initial screen, CFBE line, single point; CFBE cells, YFP halide quenching; stimulated with forskolin plus potentiator P3; % fluorescence drop versus neutral controls; activity (quench increase), % at 7.58 µM; 0.36% of 350,000 active;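 active = mean added fluorescence quench of at least 8% versus neutral control, with both replicates also reaching 8%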;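 note: cells transiently co-express mutant CFTR-F508del with the halide-sensitive YFP; corrector assay measuring rescue of mutant channel to the surface after 24 h compound exposure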
Vif inh – HIV Vif self-association inhibitors, primary screen, imaging, HEK293T, single point | 0.35% of 340,000 active | inhibition, % at 7.49 µM | HEK293T cells, Vif self-association by quenched fluorescence, 24 h | AID 602346, 2012; in the data active = inhibition above about 50%, passing the limit was not always enough
Numbers without * were called inactive; . = no result shown.

SMILES	FGF22 binding	F508del corr	Vif inh
Nc1ncc(C(=O)O)c(-c2ccccc2)n1	0	0	8
CCOc1ccc(N(C(=O)c2cnsn2)C(C(=O)NC2CCCCC2)c2ccncc2)cc1 (stereo not drawn)	42	1	-6
O=C1N(CN2CCC3(CC2)OCCO3)c2ccccc2C12OCCCO2	.	.	6
COc1ccc(S(=O)(=O)N2C[C@H](O)COC[C@H]3O[C@@H](CC(=O)NCCCN4CCOCC4)CC[C@@H]32)cc1	0	-2	.
CCOC(=O)C1=C(C)N(CC(C)C)C(=O)C1	0	1	-3
CCOCc1[nH]c(=S)[nH]c(=O)c1Cc1ccc(OCC)cc1	43*	2	-1
COc1ccc(CN(C)C[C@@H]2Oc3ccc(NS(=O)(=O)c4ccc(C)cc4)cc3C(=O)N([C@@H](C)CO)C[C@@H]2C)cc1	0	-2	.
CC(C)[C@H](NC(=O)c1ccccc1)C(=O)OCC(=O)Nc1ccc(S(=O)(=O)N2CCOCC2)cc1	43*	-2	5
O=C(Nc1ccc(F)cc1)N[C@@H]1CC[C@H](CCn2cc(-c3ccc(F)cc3)nn2)O[C@@H]1CO	0	0	.
Oc1c(Cl)cc(CN2CCOCC2)c2cccnc12	0	27*	-11
CCC(=O)Nc1ccc2c(c1)C(=O)N(C)C[C@H](OC)[C@@H](C)CN(C(=O)c1cnccn1)[C@H](C)CO2	0	2	.
COc1ccc(NC(=O)c2cccc(N3C(=O)C4C5C=CC(C5)C4C3=O)c2)c(OC)c1 (stereo not drawn)	0	1	2
COc1ccc2c3c(n(C)c2c1)[C@@H](CO)N(Cc1ccc2c(c1)OCO2)CC31CN(C(=O)C2CC2)C1	0	-1	.
O=C(C[C@H]1CC[C@H](NS(=O)(=O)c2ccccc2)[C@@H](CO)O1)NCc1ccc(Cl)c(Cl)c1	1	-1	.
COc1ccc(-c2cc(C(F)F)n3ncc(C(=O)Nc4c(C)n(C)n(-c5ccccc5)c4=O)c3n2)cc1	0	0	13
C=C(NC(=O)C(=C)NC(=O)c1csc(C2=NC3c4csc(n4)C4NC(=O)c5csc(n5)C(C(C)(O)C(C)O)NC(=O)C5CSC(=N5)/C(=C/C)NC(=O)C(C(C)O)NC(=O)c5csc(n5)C3(CC2)NC(=O)C(C)NC(=O)C(=C)NC(=O)C(=C)NC(=O)C(C(C)C)NC2C=Cc3c(C(C)O)cc(nc3C2O)C(=O)OC4C)n1)C(N)=O (stereo not drawn)	0	-3	176*
CCC(c1nc2ccccc2[nH]1)n1c(-c2ccnc(Cl)c2)nc2ccccc21 (stereo not drawn)	0	-3	.
O=C(N/N=C/C=C\c1ccco1)c1cccs1	44*	6	10
CCCCn1c(N)c(N(CC)C(=O)c2cc(Br)ccc2Cl)c(=O)[nH]c1=O	44*	2	2
CC(C)C#Cc1cnc2c(c1)C(=O)N([C@@H](C)CO)C[C@H](C)[C@H](CN(C)C(=O)Cc1ccccn1)O2	0	6	.
O=C(Nc1cc(S(=O)(=O)N2CCCC2)ccc1Cl)C1=COCCO1	.	.	-6
Cc1ccc(C(=O)NC(C)c2ccc(-n3ccnc3)cc2)cc1S(=O)(=O)N1CCOCC1 (stereo not drawn)	0	1	-2
O=C(c1ccc(-c2ccccc2)cc1)C1CCCN(C(=O)Cn2cncn2)C1 (stereo not drawn)	43*	-5	7
C[C@H](NC(=O)C[C@H]1C=C[C@@H](NS(=O)(=O)c2cccc(F)c2)[C@H](CO)O1)c1ccccc1	0	0	.
Cc1nn(C)c(Cl)c1CN1CCCC(CO)(Cc2cccc(Cl)c2)C1 (stereo not drawn)	.	1	-11
SMILES	FGF22 binding	F508del corr	Vif inh
O=C(CC(CC(=O)c1ccccc1)c1ccccn1)c1ccccc1	44*	5	-14
CNC(=O)c1ccc(NC(=O)/C=C/c2cccc(F)c2)cc1	44*	0	-1
O=C(OCc1cn([C@H]2CN(Cc3cccs3)[C@@H](c3ccccc3)C[C@@H]2O)nn1)c1ccccc1	0	-2	-4
Cc1ccc(CNC(=O)Cc2ccc(-n3cccc3)cc2)cc1	.	.	-2
C[C@H](CO)N1C[C@H](C)[C@H](CN(C)C(=O)Nc2ccccc2)Oc2ncc(C#CC(C)(C)O)cc2C1=O	0	-1	.
C[C@H]1CN([C@@H](C)CO)C(=O)Cc2cc(NC(=O)C3CC3)ccc2O[C@H]1CN(C)C	0	0	.
CC1CN(C)C(C)C/C1=N/Oc1ccccc1[N+](=O)[O-] (stereo not drawn)	44*	-1	9
C[C@@H]1CN([C@@H](C)CO)C(=O)c2cc(NC(=O)Nc3cccc4ccccc34)ccc2O[C@@H](C)CCCCO[C@@H]1CN(C)Cc1ccc2c(c1)OCO2	-1	8.8*	.
